# From PubChem BioAssay
# PglD DTNB: blocks C. jejuni PglD acetyltransferase activity; purified PglD enzyme, DTNB colorimetric CoA detection; inhibition, % at 12.5 µM; 360,000 tested, 0.098% active; AID 602405; in the data active means inhibition above about 16%, passing the limit was not always enough
# NSD2 inh: blocks human histone methyltransferase NSD2; O96028; NSD2 peptide methylation, AlphaScreen, 120 min; inhibition, % at 12.5 µM; 310,000 tested, 0.54% active; AID 743445; in the data active means inhibition above about 50%
# miR-122 sensor: miR-122 inhibition in Huh7 cells. Huh7 miR-122 Renilla luciferase sensor, 48 h; neutral wells = 0, positive control = 100. activation (reporter increase), % at 12.5 µM. 340,000 tested, 0.3% active. AID 602342;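 active means mean replicate activation score at least 90 and every replicate individually at or above 90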;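 further: higher luciferase means less miR-122 activity so hits act as miR-122 inhibitors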
# C2C12 statin: suppression of simvastatin myotoxicity; 330,000 tested, 0.78% active; C2C12 myotubes + simvastatin, ATP luminescence, 48 h; scaled: DMSO 0, geranylgeraniol control 100; rescue of ATP level, % at 7.49 µM;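 active means mean ATP rescue above about 67%, or every replicate alone reaching that limit, limit read from the data, passing the limit was not always enough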;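 further: myotubes were challenged with 10 µM simvastatin during compound exposure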
# * hit, by the source's call; / = not tested or not shown; [ ] = dose if it differs, or a comment. Hits are enriched below; roughly 1.2% of the tested compounds scored in any of these assays.
SMILES,PglD DTNB,NSD2 inh,miR-122 sensor,C2C12 statin
Cc1cccc(S(=O)(=O)NC2CCCCCCC2)c1,-0.5,-7.5,158.8*,-0.7
C/C=C/Cn1c(SCc2ccccc2)nc2c1c(=O)[nH]c(=O)n2C,-3.0,2.4,2.5,116.5*
O=C(Nc1ccccn1)c1cccc(S(=O)(=O)N2CCOCC2)c1,10.7,-5.2,159.8*,-7.7
O=S(=O)(Nc1ccc2c(c1)OCCO2)c1ccc(F)c(F)c1,-0.5,3.6,-0.8,-8.6
C[C@@H]1CN([C@H](C)CO)C(=O)c2cc(NC(=O)Nc3ccccc3)ccc2O[C@@H]1CN(C)C(=O)Nc1cccc2ccccc12,1.3,/,-6.9[16.7 µM],-34.5
Cc1ccc(-c2nc(CSCC(=O)NCCN3CCN(Cc4ccccc4)CC3)c(C)o2)cc1,-5.8,5.1,169.8*,-7.3
C[C@@H]1CN([C@@H](C)CO)C(=O)Cc2cc(N(C)C)ccc2O[C@H]1CN(C)Cc1ccc(C(=O)Nc2ccccc2N)cc1,2.3,/,113.2*[16.7 µM],38.9
COc1cccc(OCCCCCCN2CCOCC2)c1,4.5,/,10.2,111.7*
CCOC(=O)CN(C(=O)CSc1nnc2c(n1)[nH]c1ccccc12)c1ccccc1,-5.8,-2.1,7.4,5.5
Cc1ccc(C2=NOC3(CC(=O)N(c4ccccc4)C3=O)C2)cc1 (configuration not stated),8.8,-2.8,1.1,75.8*
CC[n+]1c(/C=C/N(C)c2ccccc2)oc2ccccc21,3.9,3.4,-1.7,/
CCCNC(=O)[C@H]1[C@H](CO)[C@H]2Cn3c(cccc3=O)[C@@H]1N2S(=O)(=O)c1ccccc1F,2.8,/,/,-1.7
COc1ccc(OC)c(NS(=O)(=O)c2ccc(Br)s2)c1,/,-4.7,/,/
COc1ccc(/C=C2\SC(=S)N(NS(=O)(=O)c3ccc(C)cc3)C2=O)c(OC)c1,3.0,45.0,2.4,-0.8
COc1ccc(S(=O)(=O)NC2CCCCC2)cc1C,6.0,-5.5,137.1*,15.9
O=C(C[C@@H]1CC[C@H]2[C@@H](COC[C@@H](O)CN2Cc2ccc(Oc3ccccc3)cc2)O1)Nc1nccs1,-1.9,/,-13.5[16.7 µM],100.0*
C[C@H](CO)N1C[C@H](C)[C@H](CN(C)Cc2ccccc2)Oc2ncc(/C=C/c3ccccc3)cc2C1=O,1.9,/,4.7[16.7 µM],-0.2
C[C@H](CO)N1C[C@H](C)[C@@H](CN(C)C)Oc2cc(-c3cccc(C(=O)N(C)C)c3)ccc2S1(=O)=O,-0.1,/,3.9[16.7 µM],2.1
COc1ccc(S(=O)(=O)N2C[C@H](O)COC[C@H]3O[C@H](CC(=O)N[C@@H]4CCN(Cc5ccccc5)C4)CC[C@@H]32)cc1,-1.8,/,4.8[16.7 µM],0.5
CCC(C)c1ccc(NC(=S)NCc2cccs2)cc1 (configuration not stated),10.7,0.5,173.9*,-9.0
Cc1cccc(/C=C2/Sc3ccc(C(=O)NCCCN4CCOCC4)cc3NC2=O)c1,4.4,-2.4,0.9,0.9
O=C(NCc1ccccc1)Oc1cccc(Cl)c1,2.7,2.0,-2.7,105.9*
COCCNC(=O)C[C@@H]1CC[C@H]2[C@@H](COc3ccc(NC(C)=O)cc3C(=O)N2C)O1,2.1,/,183.3*[16.7 µM],-2.2
CCOC(=O)C1CCN(C(=O)c2c(-c3c(Cl)cccc3Cl)noc2C)CC1,4.6,-0.9,-1.0,93.3*
COc1ccc(S(=O)(=O)N(CC(=O)N2CCCCCC2)c2ccccc2OC)cc1,-2.8,0.9,11.0,98.9*
SMILES,PglD DTNB,NSD2 inh,miR-122 sensor,C2C12 statin
C[C@@H]1CN([C@@H](C)CO)C(=O)Cc2cc(NC(=O)Nc3cccc4ccccc34)ccc2O[C@@H]1CN(C)S(=O)(=O)c1ccc(Cl)cc1,-0.7,/,-9.0[16.7 µM],94.8*
Cc1cc(C)nc(SCc2n[nH]c(=S)n2C)n1,-2.4,0.4,18.1,91.9*
C[C@H](CO)N1C[C@H](C)[C@H](CN(C)C(=O)Nc2cccc3ccccc23)Oc2ccc(NC(=O)Nc3ccc4c(c3)OCO4)cc2C1=O,-1.1,/,-4.6[16.7 µM],-38.1
C[C@@H]1CN([C@@H](C)CO)S(=O)(=O)c2ccc(C#Cc3ccccn3)cc2O[C@@H]1CN(C)C(=O)C1CC1,2.5,/,-7.5[16.7 µM],9.6
Cc1ccc(S(=O)(=O)Nc2cccc3c2O[C@@H](CN(C)S(=O)(=O)c2cn(C)cn2)[C@@H](C)CN([C@@H](C)CO)C3=O)cc1,4.0,/,-11.8[16.7 µM],30.1
CCc1ccc(CN2CCN(C(=O)c3cccc(OC)c3OC)CC2)cc1,-0.1,0.0,-4.7,90.5*
COc1ccc(C#Cc2ccc3c(c2)O[C@H](CN(C)C(=O)Nc2cccc(OC)c2)[C@H](C)CN([C@H](C)CO)S3(=O)=O)cc1,0.7,/,-1.4[16.7 µM],92.4*
Cc1ccc(C(=O)N(c2ccccn2)C(C)c2ccco2)cc1C (configuration not stated),6.1,3.8,55.7,123.0*
COc1ccc(NS(=O)(=O)c2cccc(NC(=O)COc3ccccc3[N+](=O)[O-])c2)cc1,-5.1,-1.3,145.8*,-2.7
Cc1noc(C)c1S(=O)(=O)Nc1ccc2c(c1)CC(=O)N([C@H](C)CO)C[C@@H](C)[C@@H](CN(C)CC1CC1)O2,3.3,/,1.8[16.7 µM],-1.5
COc1cccc(NS(=O)(=O)c2c(C)cc(C)cc2C)c1,-0.4,1.6,398.8*,3.2
Cc1noc(C)c1NC(=O)N[C@H]1CC[C@H](CCNC(=O)C2CCOCC2)O[C@H]1CO,12.6,/,4.1[16.7 µM],-1.5
COC(=O)C[C@@H]1C[C@@H]2c3cc(NS(=O)(=O)c4cccc(OC)c4)ccc3O[C@@H]2[C@H](CO)O1,-2.8,/,-3.9[16.7 µM],-5.1
COc1ccccc1NC(=O)c1ccc2nc(-c3ccccc3)c(-c3ccccc3)nc2c1,0.2,-1.9,-8.7,83.8*
Cc1cccc(C)c1C(O)c1ncc(-c2ccccc2F)[nH]1 (configuration not stated),-0.2,8.0,10.6,-0.9
COc1ccccc1C#Cc1ccc([C@@H]2[C@@H](CO)N3CCCCN(C(=O)C4CC4)C[C@H]23)cc1,-2.3,/,-25.7[16.7 µM],/
COc1ccc(C)cc1S(=O)(=O)NC1CCCC1,-0.3,-1.4,169.7*,0.0
O=C(O)CN1C(=O)/C(=C\C(Br)=C\c2ccccc2)SC1=S,-1.3,55.0*,-3.2,11.0
NC(=O)Cn1cc(/C=N\NS(=O)(=O)c2ccc(Cl)cc2)c2ccccc21,-3.8,-2.1,127.8*,18.4
CC1CC(C)CN(C(=O)COC(=O)CN2C(=O)c3ccccc3C2=O)C1 (configuration not stated),0.5,0.1,-5.2,3.5
CCc1cccc2c(C(=O)CN3C(=O)NC4(CCCCC4)C3=O)c[nH]c12,-0.3,2.8,115.4*,-110.7
CCC(=O)N1[C@H](CO)[C@H](c2ccccc2)[C@@H]1CN(CC)C(=O)c1cccc(F)c1,-1.2,/,250.0*[16.7 µM],-16.9
COC(=O)N(C)C[C@@H]1OCc2ccccc2-c2ccccc2C(=O)N([C@H](C)CO)C[C@H]1C,-2.7,/,/,/
O=C(CCCOc1ccccc1)N1CCCCC1,-13.6,0.0,-5.1,94.3*
CCCOC(=O)C1=C(C)NC2=C(C(=O)CC(C)(C)C2)C1c1ccc(N(C)C)cc1 (configuration not stated),0.4,1.1,14.7,/
COc1ccccc1NS(=O)(=O)c1cc(NC(=O)c2cccc(S(=O)(=O)N(C)C)c2)ccc1N1CCOCC1,/,-1.4,135.1*,-3.3
O=S(=O)(N[C@H]1CC[C@H](CCn2cc(C3CC3)nn2)O[C@H]1CO)c1ccc(Cl)cc1,-4.3,/,/,3.0
C[C@H](CO)N1C[C@H](C)[C@H](CN(C)Cc2ccncc2)Oc2ccc(N(C)C)cc2CC1=O,1.7,/,19.1[16.7 µM],19.1
O=C(NC1CCCCC1)N[C@@H]1CC[C@@H](CCNS(=O)(=O)c2ccccc2)O[C@H]1CO,4.4,/,/,12.9
COc1ccc(NC2CC(=O)N(C(C)C)C2=O)cc1 (configuration not stated),-1.1,/,-2.0,8.2
